Assay results: PubChem BioAssay AID1159580 (chemical genetic matrix, 2015)
Among all 5,500 compounds or so, about 2,000 (36%) were called active. About 18% were inconclusive and are not listed. Rule as the data show it: active = normalized growth mostly below about 0.91 (no sharp cut-off); inconclusive = no clear call, values can overlap the other calls; inactive = mostly above about 0.92. This is one part of the list.

Test: chemical genetic growth profiling, strain panel (AID 1159580);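 also: tested at 20 µM; growth read once vehicle control cultures reached saturation at 30 °C; 1 = growth at the plate median or of vehicle wells; lower values mean less growth of the strain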
Conditions: growth OD

Measured: normalized growth

O=c1cc(-c2ccc(O)cc2)oc2cc(O[C@@H]3O[C@H](CO)[C@@H](O)[C@H](O)[C@H]3O[C@@H]3OC[C@](O)(CO)[C@H]3O)cc(O)c12
inactive: S. cerevisiae deletion strains, locus YJR075W, strain HOC1, active compounds read low 1.04 | S. cerevisiae deletion strains, locus YKL009W, strain mrt4, active compounds read low 0.986 | S. cerevisiae deletion strains, locus YKL068W, active compounds read low 0.991 | S. cerevisiae deletion strains, locus YKL085W, strain MDH1 (second series), active compounds read low 0.999 | S. cerevisiae deletion strains, locus YKL085W, strain MDH1, active compounds read low 0.999 | S. cerevisiae deletion strains, locus YKL160W, strain elf1, active compounds read low 1.01 | S. cerevisiae deletion strains, locus YKL190W, strain CNB1, active compounds read low 0.994 | S. cerevisiae deletion strains, locus YKR001C, strain vps1, active compounds read low 0.987 | S. cerevisiae deletion strains, locus YKR026C, strain gcn3, active compounds read low 0.991 | S. cerevisiae deletion strains, locus YKR091W, strain srl3, active compounds read low 1.01 | S. cerevisiae deletion strains, locus YLL001W, strain dnm1, active compounds read low 0.993 | S. cerevisiae deletion strains, locus YLL026W, active compounds read low 0.995 | S. cerevisiae deletion strains, locus YLL041C, strain sdh2, active compounds read low 1 | S. cerevisiae deletion strains, locus YLR027C, strain aat2, active compounds read low 1.01 | S. cerevisiae deletion strains, locus YLR039C, strain RIC1, active compounds read low 1.11 | S. cerevisiae deletion strains, locus YLR058C, strain SHM2, active compounds read low 1.02 | S. cerevisiae deletion strains, locus YLR102C, strain apc9, active compounds read low 0.989 | S. cerevisiae deletion strains, locus YLR113W, strain HOG1, active compounds read low 1.03 | S. cerevisiae deletion strains, locus YLR221C, strain rsa3, active compounds read low 1.01 | S. cerevisiae deletion strains, locus YLR258W, strain gsy2, active compounds read low 0.997 | S. cerevisiae deletion strains, locus YLR262C, strain YPT6 (second series), active compounds read low 0.999 | S. cerevisiae deletion strains, locus YLR262C, strain YPT6, active compounds read low 1.16 | S. cerevisiae deletion strains, locus YLR268W, strain sec22, active compounds read low 0.983 | S. cerevisiae deletion strains, locus YLR320W, strain mms22, active compounds read low 1.02 | S. cerevisiae deletion strains, locus YLR330W, strain CHS5, active compounds read low 1.04 | S. cerevisiae deletion strains, locus YLR342W, strain FKS1 (second series), active compounds read low 0.994 | S. cerevisiae deletion strains, locus YLR342W, strain FKS1, active compounds read low 1.01 | S. cerevisiae deletion strains, locus YLR357W, strain rsc2, active compounds read low 0.979 | S. cerevisiae deletion strains, locus YLR370C, strain arc18, active compounds read low 1 | S. cerevisiae deletion strains, locus YLR371W, strain rom2, active compounds read low 0.985 | S. cerevisiae deletion strains, locus YLR384C, strain iki3, active compounds read low 0.999 | S. cerevisiae deletion strains, locus YLR418C, strain cdc73, active compounds read low 1.06 | S. cerevisiae deletion strains, locus YML016C, strain PPZ1, active compounds read low 1.01 | S. cerevisiae deletion strains, locus YML032C, strain rad52, active compounds read low 1 | S. cerevisiae deletion strains, locus YML120C, strain ndi1, active compounds read low 1.02 | S. cerevisiae deletion strains, locus YML124C, strain tub3, active compounds read low 0.991 | S. cerevisiae deletion strains, locus YMR058W, strain fet3, active compounds read low 1.01 | S. cerevisiae deletion strains, locus YMR078C, strain ctf18, active compounds read low 0.963 | S. cerevisiae deletion strains, locus YMR125W, strain sto1, active compounds read low 0.992 | S. cerevisiae deletion strains, locus YMR129W, active compounds read low 1.01 | S. cerevisiae deletion strains, locus YMR205C, strain PFK2, active compounds read low 1.01 | S. cerevisiae deletion strains, locus YMR223W, strain ubp8, active compounds read low 1.02 | S. cerevisiae deletion strains, locus YMR231W, strain pep5, active compounds read low 0.997 | S. cerevisiae deletion strains, locus YMR263W, strain SAP30, active compounds read low 1.02 | S. cerevisiae deletion strains, locus YMR307W, strain GAS1, active compounds read low 1.04 | S. cerevisiae deletion strains, locus YNL067W, strain RPL9B, active compounds read low 1.02 | S. cerevisiae deletion strains, locus YNL071W, strain lat1, active compounds read low 1.02 | S. cerevisiae deletion strains, locus YNL153C, strain GIM3, active compounds read low 1 | S. cerevisiae deletion strains, locus YNL183C, strain NPR1, active compounds read low 0.979 | S. cerevisiae deletion strains, locus YNL209W, strain ssb2, active compounds read low 1.01 | S. cerevisiae deletion strains, locus YNL233W, strain BNI4, active compounds read low 1.02 | S. cerevisiae deletion strains, locus YNL248C, strain rpa49, active compounds read low 1 | S. cerevisiae deletion strains, locus YNL250W, strain rad50, active compounds read low 1 | S. cerevisiae deletion strains, locus YNL271C, strain bni1, active compounds read low 1.01 | S. cerevisiae deletion strains, locus YNL298W, strain CLA4, active compounds read low 0.994 | S. cerevisiae deletion strains, locus YNL307C, strain MCK1, active compounds read low 0.977 | S. cerevisiae deletion strains, locus YNL322C, strain KRE1 (second series), active compounds read low 0.994 | S. cerevisiae deletion strains, locus YNL322C, strain KRE1, active compounds read low 1.01 | S. cerevisiae deletion strains, locus YNR049C, strain mso1, active compounds read low 0.998 | S. cerevisiae deletion strains, locus YNR052C, strain pop2, active compounds read low 1 | S. cerevisiae deletion strains, locus YOL012C, strain htz1 0.956 | S. cerevisiae deletion strains, locus YOL147C, strain pex11, active compounds read low 0.996 | S. cerevisiae deletion strains, locus YOR001W, strain rrp6, active compounds read low 1.01 | S. cerevisiae deletion strains, locus YOR061W, strain CKA2, active compounds read low 1.02 | S. cerevisiae deletion strains, locus YOR069W, strain VPS5, active compounds read low 1 | S. cerevisiae deletion strains, locus YOR070C, strain gyp1, active compounds read low 1 | S. cerevisiae deletion strains, locus YOR080W, strain dia2, active compounds read low 1 | S. cerevisiae deletion strains, locus YOR083W, strain WHI5, active compounds read low 1.02 | S. cerevisiae deletion strains, locus YOR106W, strain vam3, active compounds read low 1.02 | S. cerevisiae deletion strains, locus YOR136W, strain idh2, active compounds read low 0.974 | S. cerevisiae deletion strains, locus YOR144C, strain elg1, active compounds read low 0.989 | S. cerevisiae deletion strains, locus YOR184W, strain ser1, active compounds read low 1.04 | S. cerevisiae deletion strains, locus YOR231W, strain MKK1, active compounds read low 1.07 | S. cerevisiae deletion strains, locus YOR265W, strain rbl2, active compounds read low 1.01 | S. cerevisiae deletion strains, locus YOR270C, strain vph1, active compounds read low 1.02 | S. cerevisiae deletion strains, locus YOR290C, strain snf2, active compounds read low 0.998 | S. cerevisiae deletion strains, locus YOR316C, strain cot1, active compounds read low 0.992 | S. cerevisiae deletion strains, locus YPL051W, strain arl3, active compounds read low 1 | S. cerevisiae deletion strains, locus YPL055C, strain LGE1, active compounds read low 1.04 | S. cerevisiae deletion strains, locus YPL078C, strain atp4, active compounds read low 0.999 | S. cerevisiae deletion strains, locus YPL106C, strain sse1, active compounds read low 0.997 | S. cerevisiae deletion strains, locus YPL240C, strain hsp82, active compounds read low 1 | S. cerevisiae deletion strains, locus YPL241C, strain CIN2, active compounds read low 1.01 | S. cerevisiae deletion strains, locus YPL256C, strain CLN2, active compounds read low 0.995 | S. cerevisiae deletion strains, locus YPR119W, strain clb2, active compounds read low 0.984 | S. cerevisiae deletion strains, locus YPR141C, strain kar3, active compounds read low 0.999 | S. cerevisiae deletion strains, locus YPR163C, strain tif3, active compounds read low 0.979 | S. cerevisiae deletion strains, locus YPR167C, strain met16, active compounds read low 0.981 | S. cerevisiae deletion strains, strain wtn01, active compounds read low 0.99 | S. cerevisiae strains, strain wild type, active compounds read low 1.01
